Consider 17 molecules from PubChem BioAssay (Tox21).

Values joined by “and” are separate entries in the source; they are usually repeats but may differ in a detail not shown here. Identical values can stand only once. Records with an inconclusive call do not appear. Active and inactive are the calls of the source. Unless noted, calls come from the whole dose curve; as a rule, active = well fitted curve in the direction sought with a large enough effect in the repeat runs; inconclusive = weak or mixed curves; inactive = no such curve, though single readings can be large; an effect the other way counts as inactive or inconclusive.

Test [1] can be described thus: qHTS assay to identify small molecule agonists of the vitamin D receptor (VDR) signaling pathway - cell viability counter screen (AID 743224). Note: nearly all actives have a fitted effect of over 50% in size. Note: potency is the fitted concentration of half-maximal effect. In short, it runs like this: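 Here cell health was gauged by luminescent ATP detection (CellTiter-Glo, 30 min RT) in VDR-bla cells that had been incubated with test compounds for 16 h at 37C and 5% CO2.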
A short description of test [2]: qHTS assay to identify small molecule agonists of the NFkB signaling pathway - cell viability counter screen (AID 1159515; calls by dose curve; note: nearly all actives have a fitted effect of over 55% in size; note: potency is the fitted concentration of half-maximal effect). In short, it runs like this:
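5 hr compound treatment of NFkB-bla ME-180 cells (2,000/well, seeded overnight beforehand), followed by reporter substrate for 1.5 hr. CellTiter-Glo added afterward; luminescence after 30 min RT.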

The nature of test [3]: qHTS assay to identify small molecule agonists of the endoplasmic reticulum stress response signaling pathway - cell viability counter screen (AID 1159517; calls by dose curve; note: nearly all actives have a fitted effect of over 50% in size; note: potency is the fitted concentration of half-maximal effect). In short, it runs like this: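 CellTiter-Glo was added to wells already read for beta-lactamase FRET, and luminescence was recorded 30 min later. Cells: ESRE-bla HeLa, 1,500 per well, compound exposure 5 hr at 37 C.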

Test [4] is described as follows: qHTS assay to identify small molecule antagonists of the retinoid-related orphan receptor gamma (ROR-gamma) signaling pathway - cell viability counter screen (AID 1159520). Note: nearly all actives have a fitted effect of over 50% in size. Note: potency is the fitted concentration of half-maximal effect. In short, it runs like this:
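Tet-on ROR gamma CHO cells (1,000/well) were plated 4 hr, given compounds in DMSO for 2 hr at 37 C, then induced with 1 uM final doxycycline for 16 hr. Viability was read as ATP by CellTiter-Glo luminescence after 30 min.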

Test [5] has as its target Nuclear receptor ROR-gamma (Homo sapiens) (UniProt P51449). Briefly: qHTS assay to identify small molecule antagonists of the retinoid-related orphan receptor gamma (ROR-gamma) signaling pathway (AID 1159521; note: nearly all actives have a fitted effect of over 50% in size; note: potency is the fitted concentration of half-maximal effect). The essentials: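 RORγ antagonism is scored from reduced reporter luminescence in Tet-on CHO cells. Induction used 1 uM final doxycycline hyclate for 16 h at 37 C, following a 2 h compound exposure.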

A short description of test [6]: qHTS assay to identify small molecule agonists of the AP-1 signaling pathway - cell viability counter screen (AID 1159525; calls by dose curve; note: nearly all actives have a fitted effect of over 55% in size; note: potency is the fitted concentration of half-maximal effect). The essentials:
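ME-180 AP-1-bla, 2500 cells/well, Opti-MEM + 0.5% dialyzed FBS; overnight 37 °C; cpd 15-pt titration, 5 h 37 °C; CellTiter-Glo 30 min RT; luminescence read; normalised to TOAB and DMSO controls.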

Test [7] is described as follows: qHTS assay to identify small molecule agonists of the AP-1 signaling pathway (AID 1159526; calls by dose curve).
Test [8] in a line: qHTS assay to identify small molecule agonists of the RXR signaling pathway - cell viability counter screen (AID 1159529). Note: nearly all actives have a fitted effect of over 50% in size. Note: potency is the fitted concentration of half-maximal effect. The essentials:
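Cell viability is measured by CellTiter-Glo luminescence, 30 min at room temperature, in wells already read for beta-lactamase. Engineered HEK 293T cells (RXR-alpha-UAS-bla) are dosed 16 hr at 37 C. Tetraoctyl ammonium bromide serves as positive control.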

A short description of test [9]: qHTS assay to identify small molecule antagonists of the retinoid acid receptor (RAR) signaling pathway - cell viability counter screen (AID 1159551). Note: nearly all actives have a fitted effect of over 35% in size. Note: potency is the fitted concentration of half-maximal effect. The essentials:
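Seed C3RL4 cells; next day add compound, then retinol to 1 uM final; incubate 6 h at 37 C; add CellTiter-Glo; read luminescence after 30 min at RT.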

A short description of test [10]: qHTS assay to identify small molecule antagonists of the vitamin D receptor (VDR) signaling pathway - cell viability counter screen (AID 743225). Note: nearly all actives have a fitted effect of over 50% in size. Note: potency is the fitted concentration of half-maximal effect. In short, it runs like this: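 Cells (VDR-UAS-bla HEK 293T) are plated, rested 4 h at 37C, dosed with compound and 3 nM final 1-alpha,25-dihydroxy vitamin D3, and incubated 16 h. Viability is taken from CellTiter-Glo luminescence in the reporter wells.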

The nature of test [11]: qHTS assay to identify small molecule antagonists of the retinoic acid receptor (RAR) signaling pathway (AID 1159552; note: nearly all actives have a fitted effect of over 50% in size). In short, it runs like this: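 Quantitative HTS in C3RL4 RARE-luciferase reporter cells. Compounds were added with 1 uM (final) retinol; luminescence was read after 6 hr.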
The nature of test [12]: qHTS assay to identify small molecule agonists of the retinoic acid receptor (RAR) signaling pathway (AID 1159553). Note: potency is the fitted concentration of half-maximal effect. Conditions: C3RL4 RARE luciferase reporter, agonist, 6 h; activation: at 73.3 µM (top of the series) unless noted. The essentials: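 Activation of retinol signaling was monitored via a RARE luciferase reporter in C3RL4 cells. After 6 hr compound treatment at 37 C, detection reagent was added for 30 min at room temperature before luminescence reading.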

Test [13] concerns the target Retinoic acid receptor RXR-alpha (Homo sapiens) (UniProt P19793). Briefly: qHTS assay to identify small molecule agonists of the RXR signaling pathway (AID 1159527; calls by dose curve; note: nearly all actives have a fitted effect of over 35% in size). In short, it runs like this:
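qHTS of the Tox21 10K library in GeneBLAzer RXR-alpha HEK 293T cells carrying a beta-lactamase reporter […]; 16 hr treatment, 9-cis retinoic acid as agonist control, FRET read-out.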

Test [14] in a line: qHTS assay to identify small molecule antagonists of the estrogen related receptor (ERR) signaling pathway - cell viability counter screen (AID 1224818).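 Note: viability measured after 17.5 h of compound exposure.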 In short, it runs like this: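 In the same ERR cell assay, compound-treated wells (17.5 h, 37 C) were multiplexed with a fluorogenic viability reagent, CellTiter-Fluor, read after 30 min to flag cytotoxic substances.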
A short description of test [15]: qHTS assay to identify small molecule antagonists of the estrogen related receptor signaling pathway with the pleiotropic PPARgamma coactivator (PGC) cell viability counter screen (AID 1224822). The essentials:
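Compounds in DMSO, with positive and negative controls, were applied to PGC/ERR cells (2,000/well) and left 17.5 h at 37 C before CellTiter-Fluor detection.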

Chain of Retinoic acid receptor RXR-alpha (Homo sapiens) (P19793 whole entry, looked up): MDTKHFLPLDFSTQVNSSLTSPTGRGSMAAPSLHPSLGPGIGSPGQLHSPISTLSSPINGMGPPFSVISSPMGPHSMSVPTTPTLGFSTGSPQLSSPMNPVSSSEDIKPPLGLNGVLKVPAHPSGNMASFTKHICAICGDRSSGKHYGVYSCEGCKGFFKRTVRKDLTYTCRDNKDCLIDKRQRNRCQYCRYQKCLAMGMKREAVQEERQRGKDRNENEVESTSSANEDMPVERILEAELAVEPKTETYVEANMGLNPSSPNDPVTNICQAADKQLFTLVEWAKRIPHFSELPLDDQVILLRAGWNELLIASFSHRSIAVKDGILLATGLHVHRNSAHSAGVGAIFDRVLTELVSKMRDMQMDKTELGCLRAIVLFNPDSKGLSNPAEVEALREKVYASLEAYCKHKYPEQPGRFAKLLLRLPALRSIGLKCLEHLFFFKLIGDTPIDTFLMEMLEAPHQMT

In the case of `O=C(O)c1cc(-c2ccc(F)cc2F)ccc1O`, the Potency entry in [1], in test [2], in test [3], in test [4], in test [5] and in [6] was “inactive” each time. The Potency result in [7], in test [8] and in test [9] was “inactive” throughout.

As to `CCCCCCCCCCCCCCCC[N+](C)(C)CC`, the Potency in [1] is 21.9 µM (active); in test [2], 21.3 µM (active); in test [3], 24.6 µM (active); in [4], 61.3 µM (active) and 23.7 µM (active); in [5], 17.3 µM (active) and 2.98 µM (active); in [8] it was 8.74 µM (active) and 10.7 µM (active). For the same molecule, in test [9], the Potency is 61.3 µM (active).

Turning to `O=c1oc2cc(O)ccc2c2oc3cc(O)ccc3c12`, the Potency entry in test [1], in [10], in [2], in test [3], in [4] and in test [5] was “inactive” each time. For the same molecule, the Potency result in test [6], in test [7], in test [9] and in test [11] was “inactive” throughout. Further, the Potency in test [12] was 52.2 µM (active).

Regarding `CC(C)=CCNc1ncnc2c1ncn2[C@@H]1O[C@H](CO)[C@@H](O)[C@H]1O`, the Potency in [1] is 11.9 µM (active); in test [2] it was 8.49 µM (active); in [3], 13.4 µM (active); in [4] it was 10.6 µM (active); in test [5], 13.3 µM (active); in test [6], 6.01 µM (active). Besides, in test [9], the Potency was 13.3 µM (active). Moreover, the Potency result in test [7] was “inactive”.

For the molecule `C=Cc1ccccc1C=C`, the Potency entry in test [1], in [2], in [3], in test [4], in test [5] and in test [6] was “inactive” throughout. The Potency entry in test [7], in test [9], in test [11] and in [12] was “inactive” each time.

Turning to `COc1ccc2c(c1)c(CC(=O)OC/C=C(\C)CC/C=C(\C)CCC=C(C)C)c(C)n2C(=O)c1ccc(Cl)cc1`, the Potency result in test [1], in test [2], in [3], in [4], in [5] and in [6] was “inactive” each time. The Potency result in test [7], in test [8], in test [9], in test [11] and in [12] was “inactive” in each case.

For the molecule `CNc1ccc([N+](=O)[O-])cc1`, the Potency entry in test [1], in [10], in test [2], in test [3], in [4] and in test [5] was “inactive” throughout. Moreover, the Potency result in test [6], in test [7], in test [13] and in [9] was “inactive” each time.

In the case of `Cc1cc(=O)oc2cc(O)cc(O)c12`, the Potency result in [1], in test [10], in [2], in [3], in [4] and in test [5] was “inactive” in each case. The Potency result in [6], in test [7] and in test [12] was “inactive” each time.

`O=C(O)c1cc(N=Nc2ccc([N+](=O)[O-])cc2)ccc1O`: the Potency result in [1], in test [10], in [2], in [3], in [4] and in test [5] was “inactive” in each case. Moreover, the Potency entry in test [6], in test [7], in [8], in test [9] and in [11] was “inactive” throughout. The Potency in test [12] was 6.73 µM (active).

For the molecule `CCCCCCC1CCCC(=O)O1` (stereo not given), the Potency result in test [1], in test [2], in test [3], in test [4], in [5] and in test [6] was “inactive” each time. The Potency result in test [7], in [8], in [9], in test [11] and in [12] was “inactive” in each case.

Take `O=C(O)Cc1ccccc1Nc1c(Cl)cccc1Cl`: the Potency entry in test [1], in [10], in [2], in test [3], in test [4] and in test [5] was “inactive” throughout. The Potency result in [6], in test [7], in test [8], in test [9] and in test [15] was “inactive” in each case. The molecule was classed as inactive in test [14].

Regarding `Nc1ccc(C(=O)O)c(O)c1`, the Potency result in test [1], in test [10], in [2], in [3], in test [4] and in test [5] was “inactive” throughout. The Potency entry in test [6], in [7], in test [13], in test [9] and in test [12] was “inactive” each time.

For `O=C1OC2(c3ccc(O)cc3Oc3cc(O)ccc32)c2ccc(N=C=S)cc21`, the Potency result in [1], in test [10], in test [2], in test [3], in [4] and in test [5] was “inactive” each time. Besides, the Potency result in test [6], in test [7], in test [8], in test [9], in test [11] and in test [12] was “inactive” each time.

For the molecule `CCN(CCN)c1cccc(C)c1`, the Potency entry in test [1], in test [10], in test [2], in test [3], in test [4] and in test [5] was “inactive” in each case. The Potency entry in test [6], in [7], in [8], in [9], in test [11] and in [12] was “inactive” each time.

For the molecule `CC(C(=O)O)c1ccc2c(c1)[nH]c1ccc(Cl)cc12` (stereo not given), the Potency entry in [1], in [10], in test [2], in test [3], in test [4] and in test [5] was “inactive” in each case. Moreover, the Potency entry in test [6], in test [7], in [8], in [9], in [11] and in [12] was “inactive” in each case.

For the molecule `CCC(C)n1ncn(-c2ccc(N3CCN(c4ccc(OC[C@H]5CO[C@](Cn6cncn6)(c6ccc(Cl)cc6Cl)O5)cc4)CC3)cc2)c1=O` (stereo not given in full), the Potency entry in [1], in test [10], in test [2], in test [3], in test [4] and in test [6] was “inactive” in each case. The Potency result in [7], in [9] and in test [12] was “inactive” each time. Further, the Potency in test [5] was 1.19 µM (active).

As for `O=C1c2ccccc2C(=O)N1SC1CCCCC1`, the Potency in [1] was 54.9 µM (active); in test [10] it was 48.9 µM (active); in test [3] it was 43.6 µM (active); in test [4], 48.5 µM (active) and 54.5 µM (active); in test [5], 27.3 µM (active); in [8], 48.9 µM (active) and 49 µM (active). Moreover, the Potency entry in [2] and in [9] was “inactive” in each case.
